Calls of active or inactive are those of the source.

The assay can be described thus: growth effects on S. cerevisiae YJM789 – YJM789 clinical isolate, OD600, 24 h, basal, primary screen (AID 1089).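 Further: growth of clinical yeast isolate S. cerevisiae YJM 789 seeded 1000 cells per well; test concentration not given here.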 Particulars: higher = more signal, called active from +8 up or from −8 down.
As to `N#Cc1ccc(NN2C(C(O)c3ccc(Br)cc3)C=CC3C(=O)N(c4ccccc4)C(=O)C32)cc1` (stereo not given), the z-score is -1.16 (inactive).

As for `CC1CC/C=C\[C@H]2OC34C=CCN(c5ccc(Cl)cc5)C(=O)[C@H]3N(C(C)CO)C(=O)[C@]4(C)C2C(=O)O1` (stereo not given in full), the z-score was -0.0407 (inactive).

For `CO[C@H]1O[C@H](CO)[C@@H](OC(=O)Nc2ccc(Br)cc2)[C@@H]2OC(=O)[C@@H](Cc3ccccc3)C/C=C/C[C@H](Cc3ccccc3)C(=O)O[C@@H]12`, the z-score is 1.1 (inactive).

As to `CCOC(=O)C[C@H]1[C@H](OC(=O)c2cc3ccccc3oc2=O)[C@@H](NC(=O)c2ccccc2)c2cc(OCCCO)ccc2N1C(=O)c1ccccc1`, the z-score is 0.126 (inactive).

On to `O=C1OCCC=C[C@H]2OC34C=CCN(c5ccc6ccccc6c5)C(=O)[C@H]3N(CCCO)C(=O)[C@@H]4C12` (stereo not given in full), for which the z-score is 0.312 (inactive).

Regarding `O=C1C2C=CC(C(O)C3CC=CCC3)N(Nc3ccccc3)C2C(=O)N1c1ccccc1` (stereo not given), the z-score is 0.399 (inactive).

For `Cc1ccc(S[C@]2(C(=O)NC(C)C)CC(=O)N(Cc3cc(C(F)(F)F)cc(C(F)(F)F)c3)[C@@H]2c2ccc(CO)cc2)cc1`, the z-score was -0.637 (inactive).

`CCOC(=O)C[C@H]1[C@H](OC(=O)c2ccccc2-c2ccccc2)[C@@H](NC(=O)c2ccc3ccccc3n2)c2cc(OCCCO)ccc2N1C(=O)Cc1ccc(OC)cc1`: the z-score is 0.59 (inactive).

On to `CC(C)c1ccc(NN2C(C(O)c3ccc(C#N)cc3)C=CC3C(=O)N(c4ccccc4)C(=O)C32)cc1` (stereo not given), for which the z-score is 0.902 (inactive).

`CCC#CCN(Cc1ccccc1Br)[C@H](/C=C/C1CC1)[C@@H](O)Cc1ccccc1`: the z-score was -2.3 (inactive).
